PubChem BioAssay AID1159580 (chemical genetic matrix, 2015)
Screen size: about 5,500 compounds; about 2,000 (36%) were called active. About 18% were inconclusive and are not listed. Cut-off read from the data, not from the text of the source: active = normalized growth mostly below about 0.91 (no sharp cut-off); inconclusive = no clear call, values can overlap the other calls; inactive = mostly above about 0.92. The list shows a part of the results.

Experiment: chemical genetic growth profiling, strain panel (AID 1159580);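 note: tested at 20 µM; growth read once vehicle control cultures reached saturation at 30 °C; 1 = growth at the plate median or of vehicle wells; lower values mean less growth of the strain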
Conditions: S. cerevisiae deletion strains, growth OD

Measured: normalized growth

Clc1cccc(Cl)c1C1CC(c2ccccc2)=Nc2ccccc2S1 (stereo unspecified)
inactive: locus YAR019C, strain CDC15, stronger effect = lower value 0.986 | locus YBL105C, strain PKC1, stronger effect = lower value 0.986 | locus YBR135W, strain CKS1, stronger effect = lower value 0.993 | locus YBR136W, strain MEC1, stronger effect = lower value 0.962 | locus YBR160W, strain CDC28, stronger effect = lower value 0.988 | locus YDL017W, strain CDC7, stronger effect = lower value 0.98 | locus YDL028C, strain MPS1, stronger effect = lower value 0.99 | locus YDL101C, strain DUN1, stronger effect = lower value 0.984 | locus YDL108W, strain KIN28, stronger effect = lower value 0.989 | locus YDL132W, strain cdc53, stronger effect = lower value 0.994 | locus YDL214C, strain PRR2, stronger effect = lower value 0.978 | locus YDR052C, strain DBF4, stronger effect = lower value 0.982 | locus YDR054C, strain cdc34, stronger effect = lower value 0.978 | locus YDR226W, strain ADK1, stronger effect = lower value 0.982 | locus YDR477W, strain SNF1, stronger effect = lower value 0.979 | locus YER123W, strain YCK3, stronger effect = lower value 0.981 | locus YER133W, strain GLC7, stronger effect = lower value 0.981 | locus YFL009W, strain cdc4, stronger effect = lower value 0.989 | locus YFL029C, strain CAK1, stronger effect = lower value 0.98 | locus YFR003C, strain YPI1, stronger effect = lower value 0.989 | locus YFR019W, strain FAB1, stronger effect = lower value 0.986 | locus YFR028C, strain CDC14, stronger effect = lower value 0.985 | locus YGR040W, strain KSS1, stronger effect = lower value 0.967 | locus YGR052W, strain FMP48, stronger effect = lower value 1.07 | locus YGR092W, strain DBF2, stronger effect = lower value 0.989 | locus YHR030C, strain SLT2, stronger effect = lower value 0.987 | locus YHR079C, strain IRE1, stronger effect = lower value 0.992 | locus YHR082C, strain KSP1, stronger effect = lower value 1.02 | locus YHR205W, strain SCH9, stronger effect = lower value 0.936 | locus YIL147C, strain SLN1, stronger effect = lower value 0.981 | locus YJL095W, strain BCK1, stronger effect = lower value 1 | locus YJL128C, strain PBS2, stronger effect = lower value 0.958 | locus YJL157C, strain FAR1, stronger effect = lower value 0.988 | locus YJR016C, strain ILV3, stronger effect = lower value 0.992 | locus YJR066W, strain TOR1 (second series), stronger effect = lower value 0.95 | locus YJR066W, strain TOR1, stronger effect = lower value 0.991 | locus YKL048C, strain ELM1, stronger effect = lower value 0.982 | locus YKL067W, strain YNK1, stronger effect = lower value 0.974 | locus YKL101W, strain HSL1, stronger effect = lower value 0.966 | locus YKL193C, strain SDS22, stronger effect = lower value 0.991 | locus YKL203C, strain TOR2, stronger effect = lower value 1.02 | locus YLR113W, strain HOG1, stronger effect = lower value 0.93 | locus YLR133W, strain CKI1, stronger effect = lower value 0.977 | locus YLR403W, strain SFP1, stronger effect = lower value 0.973 | locus YML070W, strain DAK1, stronger effect = lower value 0.981 | locus YMR001C, strain CDC5, stronger effect = lower value 0.986 | locus YMR205C, strain PFK2 (second series), stronger effect = lower value 0.979 | locus YMR277W, strain FCP1, stronger effect = lower value 0.991 | locus YNL006W, strain LST8, stronger effect = lower value 0.995 | locus YNL020C, strain ARK1, stronger effect = lower value 0.985 | locus YNL161W, strain CBK1, stronger effect = lower value 0.981 | locus YNL183C, strain NPR1, stronger effect = lower value 0.997 | locus YNL207W, strain RIO2, stronger effect = lower value 0.985 | locus YNL222W, strain SSU72, stronger effect = lower value 0.995 | locus YNL307C, strain MCK1 (second series), stronger effect = lower value 0.999 | locus YOL078W, strain AVO1, stronger effect = lower value 0.99 | locus YOL136C, strain PFK27, stronger effect = lower value 0.973 | locus YOR061W, strain CKA2, stronger effect = lower value 0.978 | locus YOR119C, strain RIO1, stronger effect = lower value 0.997 | locus YOR231W, strain MKK1, stronger effect = lower value 0.988 | locus YOR329C, strain SCD5, stronger effect = lower value 0.978 | locus YPL031C, strain PHO85, stronger effect = lower value 0.982 | locus YPL153C, strain RAD53, stronger effect = lower value 0.982 | locus YPL204W, strain HRR25, stronger effect = lower value 0.99 | locus YPL209C, strain IPL1, stronger effect = lower value 0.988 | locus YPL256C, strain CLN2, stronger effect = lower value 0.947 | locus YPR025C, strain CCL1, stronger effect = lower value 0.987 | locus YPR106W, strain ISR1, stronger effect = lower value 0.981 | locus YPR111W, strain DBF20, stronger effect = lower value 0.983 | strain NNK1, stronger effect = lower value 0.99 | strain TSCII, stronger effect = lower value 0.986
